About 1,500 (3.8%) of roughly 39,000 compounds were called active. The list comes from a sample in which actives are over-represented; it also holds similar structures and randomly drawn compounds.

The assay concerns HSkMC (human skeletal muscle cells). The experiment in a line: cytotoxicity call (relative viability < 0.9). Particulars: 10 µM.
For `O=C1CN(S(=O)(=O)Cc2ccccc2)C[C@H]2[C@@H](c3ccc(C#Cc4cccc(F)c4)cc3)[C@H](CO)N12`, the cytotoxicity call is “inactive”.

As for `C[C@H](CO)N1C[C@H](C)[C@H](CN(C)Cc2ccc(Cl)c(Cl)c2)Oc2c(NC(=O)Nc3ccc(C(F)(F)F)cc3)cccc2C1=O`, the cytotoxicity call was “inactive”. In the case of `O=C1CSC(/N=C/c2ccccc2O)=NN1` it was “active”. The value for `O=C(CN1CCOCC1)N[C@H]1CC[C@H](CCNC(=O)C2CCCCC2)O[C@@H]1CO` was “inactive”. `COc1ccc([Si](C)(C)[C@@H]2[C@@H](CC(=O)N3Cc4ccccc4C[C@H]3CO)O[C@]3(C(=O)N(Cc4ccc(I)cc4)c4ccccc43)[C@H]2C)cc1`: the cytotoxicity call was “inactive”. Consider `COc1ccccc1N1CCN(CC(O)COc2cccc3ccccc23)CC1` (configuration not stated), for which the cytotoxicity call was “inactive”. The value for `C[C@@H]1CN([C@H](C)CO)C(=O)c2cc(NC(=O)Cn3cnnn3)ccc2O[C@H]1CN(C)C(=O)Nc1ccc2c(c1)OCO2` was “inactive”; that for `C[C@@H]1CN([C@@H](C)CO)C(=O)c2cc(NC(=O)Nc3ccc(C(F)(F)F)cc3)ccc2O[C@@H]1CN(C)Cc1ccc(C(=O)Nc2ccccc2N)cc1` was “inactive”; that for `CN1CCN(C(=O)C[C@H]2C=C[C@H](NC(=O)Cc3ccccn3)[C@H](CO)O2)CC1` was “inactive”.

Turning to `C[C@@H]1CCCCO[C@@H](CN(C)C(=O)c2ccccc2)[C@@H](C)CN([C@H](C)CO)C(=O)c2cc(NC(=O)Nc3ccc(F)cc3)ccc2O1`, the cytotoxicity call is “inactive”.

In the case of `CCNC(=O)C[C@@H]1C=C[C@H](NC(=O)C2CCOCC2)[C@@H](CO)O1`, the cytotoxicity call is “inactive”.

With `C[C@@H]1CN([C@@H](C)CO)C(=O)Cc2cc(NC(=O)Nc3ccc(C(F)(F)F)cc3)ccc2O[C@@H]1CN(C)Cc1ccccc1`, the cytotoxicity call was “active”. Turning to `CC(C)n1c(C=CC(O)CC(O)CC(=O)[O-])c(-c2ccc(F)cc2)c2ccccc21.[Na+]` (configuration not stated), the cytotoxicity call is “inactive”. The value for `COc1ccccc1C#Cc1ccc2c(c1)O[C@@H](CN(C)Cc1ccncc1)[C@@H](C)CN([C@@H](C)CO)S2(=O)=O` was “inactive”; that for `O=C(NCC(F)(F)F)[C@@H]1c2ccccc2C(=O)N(CC23CC4CC(CC(C4)C2)C3)[C@H]1c1ccc(CO)cc1` was “inactive”. As for `COc1cccc(S(=O)(=O)Nc2ccc3c(c2)[C@H]2C[C@H](CC(=O)NCCc4ccccc4)O[C@@H](CO)[C@H]2O3)c1`, the cytotoxicity call was “inactive”. In the case of `C[C@@H]1CN([C@@H](C)CO)C(=O)Cc2cc(NS(=O)(=O)c3ccc(Cl)cc3)ccc2O[C@H]1CN(C)C(=O)Nc1ccc(C(F)(F)F)cc1` it was “inactive”; in that of `Cc1cc(C(=O)Nc2cccc3c2O[C@@H](CN(C)S(=O)(=O)c2cccs2)[C@H](C)CN([C@H](C)CO)C3=O)n(C)n1`, “inactive”; in that of `C[C@H](CO)N1C[C@H](C)[C@H](CN(C)Cc2ccc(-c3ccccc3)cc2)Oc2ccc(NC(=O)Cc3cn(C)c4ccccc34)cc2C1=O`, “active”. The value for `C[C@@H]1CN([C@@H](C)CO)C(=O)Cc2cc(NC(=O)Nc3ccc(C(F)(F)F)cc3)ccc2O[C@H]1CN(C)Cc1ccc(-c2ccccc2)cc1` was “active”. In the case of `C[C@H](CO)N1C[C@H](C)[C@@H](CN(C)C(=O)C2CCOCC2)Oc2ncc(-c3cccc(C#N)c3)cc2C1=O` it was “inactive”; in that of `COc1ccc(CN(C)C[C@H]2Oc3ccc(NS(C)(=O)=O)cc3C(=O)N([C@@H](C)CO)C[C@H]2C)cc1`, “inactive”.

Regarding `COc1ccc(CN(C)C[C@H]2OCCCC[C@H](C)Oc3ccc(NC(=O)Nc4cccc5ccccc45)cc3C(=O)N([C@H](C)CO)C[C@@H]2C)cc1`, the cytotoxicity call was “inactive”.

For `C[C@@H]1CN([C@@H](C)CO)C(=O)c2cc(NC(=O)Nc3ccc(F)cc3)ccc2O[C@@H](C)CCCCO[C@@H]1CN(C)S(=O)(=O)c1ccccc1`, the cytotoxicity call was “inactive”.

As for `C[C@H](CO)N1C[C@H](C)[C@H](CN(C)Cc2ccccc2C(F)(F)F)OCc2ccccc2-c2ccccc2C1=O`, the cytotoxicity call was “active”. In the case of `COc1ccc(CNC(=O)C[C@@H]2C[C@@H]3c4cc(NS(=O)(=O)c5ccc(F)cc5)ccc4O[C@@H]3[C@H](CO)O2)cc1`, the cytotoxicity call is “inactive”. The value for `C[C@@H]1CN([C@@H](C)CO)C(=O)Cc2cc(NS(=O)(=O)c3ccc(F)cc3)ccc2O[C@@H]1CN(C)Cc1ccc(Cl)c(Cl)c1` was “active”. In the case of `C[C@H](CO)N1C[C@H](C)[C@H](CN(C)C)Oc2ccc(NC(=O)Cc3cn(C)c4ccccc34)cc2CC1=O`, the cytotoxicity call was “inactive”. As for `Cc1noc(C)c1NC(=O)N(C)C[C@H]1Oc2ccc(NC(=O)CCCN(C)C)cc2C(=O)N([C@@H](C)CO)C[C@H]1C`, the cytotoxicity call is “inactive”. The value for `COc1ccc(S(=O)(=O)N(C)C[C@H]2Oc3ccc(NC(=O)Nc4c(C)noc4C)cc3C(=O)N([C@@H](C)CO)C[C@H]2C)cc1` was “inactive”; that for `CC12CCC3c4ccc(O)cc4CCC3C1CCC2O` (configuration not stated) was “inactive”. In the case of `Cc1ccc(S(=O)(=O)Nc2ccc3c(c2)C(=O)N([C@H](C)CO)C[C@@H](C)[C@@H](CN(C)Cc2ccc(C(F)(F)F)cc2)OCCCC[C@H](C)O3)cc1` it was “inactive”; in that of `C[C@H](CO)N1C[C@H](C)[C@H](CN(C)S(=O)(=O)c2ccc(Cl)cc2)Oc2ccc(NC(=O)CCN3CCOCC3)cc2CC1=O`, “inactive”; in that of `C[C@@H]1CN([C@H](C)CO)C(=O)c2c(c3ccccc3n2C)-c2ccccc2CO[C@H]1CN(C)C(=O)Nc1cccc(Cl)c1Cl`, “inactive”. The value for `C[C@H]1CN([C@@H](C)CO)S(=O)(=O)c2ccc(C3=CCCC3)cc2O[C@@H]1CN(C)C(=O)c1cnccn1` was “inactive”; that for `Cc1ccc(S(=O)(=O)Nc2ccc3c(c2)C(=O)N([C@H](C)CO)C[C@@H](C)[C@H](CN(C)Cc2ccc(C(F)(F)F)cc2)OCCCC[C@@H](C)O3)cc1` was “inactive”; that for `CCCCCCCCCCCCCCCCOP(=O)([O-])OCC[N+](C)(C)C` was “inactive”.

As for `COc1ccc(NC(=O)Nc2ccc3c(c2)C(=O)N([C@@H](C)CO)C[C@H](C)[C@H](CN(C)Cc2ccc(Cl)c(Cl)c2)OCCCC[C@@H](C)O3)cc1`, the cytotoxicity call was “inactive”. The value for `[N-]=[N+]=NCCOCCNC(=O)CCCOc1ccc(CS(=O)c2nnc(-c3ccc(F)cc3)o2)nc1` (configuration not stated) was “active”; that for `C[C@H]1CN([C@@H](C)CO)C(=O)Cc2cc(NC(=O)Cc3ccccc3)ccc2O[C@@H]1CN(C)C(=O)Nc1cccc2ccccc12` was “inactive”; that for `C[C@@H]1CCCCO[C@@H](CN(C)S(=O)(=O)c2ccc(F)cc2)[C@@H](C)CN([C@@H](C)CO)C(=O)c2cc(NS(C)(=O)=O)ccc2O1` was “inactive”. In the case of `C[C@H]1CCCCO[C@@H](CN(C)Cc2ccc(C(F)(F)F)cc2)[C@@H](C)CN([C@@H](C)CO)C(=O)c2cc(NS(=O)(=O)c3ccc(F)cc3)ccc2O1` it was “inactive”; in that of `C[C@@H]1CCCCO[C@H](CN(C)C)[C@@H](C)CN([C@H](C)CO)C(=O)c2cc(NS(=O)(=O)c3cn(C)cn3)ccc2O1`, “inactive”; in that of `Cc1c(CN2CCC(Nc3ncnc4sc(CC(F)(F)F)cc34)CC2)ccc2c1cc(C#N)n2Cc1cn[nH]c1`, “active”. In the case of `CCCCCCc1nc(-c2ccc(-c3ccc(Cl)c(Cl)c3)o2)cc2c1[Si](C(C)C)(C(C)C)OC2`, the cytotoxicity call is “active”. Take `CNC(=O)CN1CCOC[C@]2(CCCN(C(C)=O)C2)C1`: the cytotoxicity call is “inactive”.

As for `COc1ccc2c3c([nH]c2c1)[C@H](CO)N(CC1CCCCC1)C[C@]13CCN(CC1)C(=O)NC1CCCC1`, the cytotoxicity call was “active”.

The values above are taken from the antibiotic and cytotoxicity screens of Wong et al. (2023).
